These results are taken from PubChem BioAssay.

Activity calls are given as the source filed them. Unless noted, no rule for the calls is given here.

A short description of test [1]: compounds binding Alexa647 anti-His antibody – biochemical, small-molecule microarray, 635 nm fluorescence, artefact control for SMM control protein annotation, primary screen (AID 1128).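 Also: score merges feature fluorescence with signal-to-noise for each printed compound spot.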 The following applies: higher = more signal.
The subject of test [2] is Human papillomavirus type 1a E7 protein (residues 1-88). Kind of test: HPV1a E7 small-molecule binders, primary screen, biochemical, small-molecule microarray, residues 1-88, 635 nm (AID 1129). The following applies: small-molecule microarray binding, fluorescence 635 nm; higher = more signal.
For test [3], the target named is Focal adhesion kinase 1 (Homo sapiens) (UniProt Q05397). Kind of test: PTK2 protein binding on printed compound slides – biochemical, small-molecule microarray, 635/667 nm fluorescence, BSA, DTT, primary screen (AID 1130).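 Also: composite of spot emission at 667 nm and signal to noise over triplicate slides.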 The following applies: 635 nm fluorescence, higher = more signal.
Sequence of Focal adhesion kinase 1 (Homo sapiens) (Q05397 whole entry, looked up): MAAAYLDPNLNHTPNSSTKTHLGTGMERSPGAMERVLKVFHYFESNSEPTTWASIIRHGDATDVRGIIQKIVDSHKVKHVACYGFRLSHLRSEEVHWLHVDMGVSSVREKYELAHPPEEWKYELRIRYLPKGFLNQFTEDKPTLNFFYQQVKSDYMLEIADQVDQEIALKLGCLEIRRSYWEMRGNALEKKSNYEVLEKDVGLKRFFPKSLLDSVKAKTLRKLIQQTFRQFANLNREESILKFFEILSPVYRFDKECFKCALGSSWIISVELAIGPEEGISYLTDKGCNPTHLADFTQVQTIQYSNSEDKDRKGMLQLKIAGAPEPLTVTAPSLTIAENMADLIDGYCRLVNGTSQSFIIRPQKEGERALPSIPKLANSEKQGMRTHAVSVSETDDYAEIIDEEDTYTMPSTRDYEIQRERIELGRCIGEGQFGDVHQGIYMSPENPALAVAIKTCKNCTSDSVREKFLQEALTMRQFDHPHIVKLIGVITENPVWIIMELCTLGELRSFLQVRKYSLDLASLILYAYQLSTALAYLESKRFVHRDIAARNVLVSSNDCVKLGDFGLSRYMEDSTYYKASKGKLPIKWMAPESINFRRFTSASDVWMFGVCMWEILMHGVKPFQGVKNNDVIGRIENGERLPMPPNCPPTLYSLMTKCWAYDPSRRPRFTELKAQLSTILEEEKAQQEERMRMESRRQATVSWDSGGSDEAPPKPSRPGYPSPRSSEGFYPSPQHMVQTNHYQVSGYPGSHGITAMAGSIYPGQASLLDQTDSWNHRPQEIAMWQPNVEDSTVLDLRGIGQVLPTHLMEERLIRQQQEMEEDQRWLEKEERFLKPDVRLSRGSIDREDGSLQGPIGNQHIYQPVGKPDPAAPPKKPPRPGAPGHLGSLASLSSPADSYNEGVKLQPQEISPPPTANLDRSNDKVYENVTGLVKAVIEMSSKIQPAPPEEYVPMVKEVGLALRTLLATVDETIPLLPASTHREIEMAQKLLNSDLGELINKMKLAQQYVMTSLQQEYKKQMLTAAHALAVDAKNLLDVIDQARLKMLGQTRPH
Test [4] concerns Fibrinogen (Alexa647-labelled). Nature of the test: Alexa647-fibrinogen binding to printed small molecules – biochemical, small-molecule microarray, 635/667 nm fluorescence, artefact control for SMM control-protein annotation, profiling panel (AID 1131).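 Also: z-score merges 667 nm fluorescence with per-spot signal-to-noise over triplicate slides.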 As to conditions: fibrinogen-A647 binding fluorescence, higher = more signal.
Test [5] has as its target Follistatin (Homo sapiens) (UniProt P19883). Kind of test: FST protein binding to printed compounds – biochemical, small-molecule microarray, 635/667 nm fluorescence, primary screen (AID 1132). As to conditions: 635 nm fluorescence, higher = more signal.
Test [6] deals with Fibroblast growth factor 2 (Homo sapiens) (UniProt P09038). Kind of test: basic fibroblast growth factor binding to printed compounds – biochemical, small-molecule microarray, 635/667 nm fluorescence, primary screen (AID 1133). The following applies: FGF2, fluorescence 635/667, higher = more signal.
Sequence of Fibroblast growth factor 2 (Homo sapiens) (P09038 whole entry, looked up): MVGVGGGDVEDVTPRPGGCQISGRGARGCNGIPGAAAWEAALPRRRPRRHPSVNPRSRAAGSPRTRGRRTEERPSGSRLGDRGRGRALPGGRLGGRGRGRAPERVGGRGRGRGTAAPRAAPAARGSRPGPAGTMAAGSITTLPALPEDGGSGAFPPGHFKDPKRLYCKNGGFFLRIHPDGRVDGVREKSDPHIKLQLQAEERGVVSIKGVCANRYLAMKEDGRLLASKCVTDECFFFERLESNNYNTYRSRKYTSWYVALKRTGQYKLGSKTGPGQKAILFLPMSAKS
A short description of test [7]: JC-1 mitochondrial potential readout, lung cancer cells – cell-based, A549, JC-1 fluorescence, basal, 24 h, 100 nL, profiling panel (AID 1138).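 Also: A549 lung adenocarcinoma cells under basal conditions with no added stimulus; test concentration not given here.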 As to conditions: higher = more signal.
The test system of test [8] is Lefty1. Kind of test: Lefty1 protein binding to printed compounds – biochemical, small-molecule microarray, 635/667 nm fluorescence, primary screen (AID 1139). As to conditions: fluorescence 635/667, higher = more signal.
The subject of test [9] is wheat germ agglutinin (Triticum aestivum), Alexa647-labelled. Kind of test: Alexa647-WGA lectin binding to printed small molecules – biochemical, small-molecule microarray, 635/667 nm fluorescence, artefact control for SMM control-protein annotation, profiling panel (AID 1140).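 Also: score merges 667 nm feature emission with signal to noise over triplicate slides.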 As to conditions: WGA-A647 binding, 635 nm fluorescence, higher = more signal.
The target of test [10] is Luciferin 4-monooxygenase (Photinus pyralis) (UniProt P08659). Kind of test: inhibition of purified Photinus pyralis luciferase – biochemical, luminescence, purified enzyme, 2006 set, primary screen (AID 1141).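 Also: cell-free assay with purified firefly luciferase at 100 ng per well in PBS; test concentration not given here.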 The following applies: purified firefly luciferase, SteadyGlo luminescence, 30 min; higher = more signal, called active from +8 up or from −8 down.
Sequence of Luciferin 4-monooxygenase (Photinus pyralis) (P08659 whole entry, looked up): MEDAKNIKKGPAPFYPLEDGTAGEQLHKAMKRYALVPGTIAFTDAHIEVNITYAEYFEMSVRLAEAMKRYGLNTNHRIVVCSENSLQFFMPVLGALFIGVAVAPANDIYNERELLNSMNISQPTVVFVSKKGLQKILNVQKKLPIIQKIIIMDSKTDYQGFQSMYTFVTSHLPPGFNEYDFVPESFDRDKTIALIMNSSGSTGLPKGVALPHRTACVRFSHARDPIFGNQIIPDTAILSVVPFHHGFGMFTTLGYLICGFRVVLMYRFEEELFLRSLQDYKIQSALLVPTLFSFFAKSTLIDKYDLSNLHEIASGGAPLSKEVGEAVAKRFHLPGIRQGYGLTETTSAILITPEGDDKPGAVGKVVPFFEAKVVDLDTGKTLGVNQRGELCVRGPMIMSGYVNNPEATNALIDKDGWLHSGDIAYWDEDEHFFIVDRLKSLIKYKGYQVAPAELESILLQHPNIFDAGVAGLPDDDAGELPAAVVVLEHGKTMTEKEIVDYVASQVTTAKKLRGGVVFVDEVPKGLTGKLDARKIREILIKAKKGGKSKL
The subject of test [11] is Wnt5a (protein binding on small-molecule microarray). Kind of test: small molecules binding Wnt5a protein – biophysical, small-molecule microarray, 635/667 nm fluorescence, primary screen (AID 1142).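 Also: fluorescence read at 667 nm with signal to noise per printed feature.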 The following applies: 635 nm fluorescence, higher = more signal.
A short description of test [12]: ATP-based viability of Huh7 replicon cells – cell-based, CellTiter-Glo luminescence, basal, 48 h, cytotoxicity control for HCV replication inhibitor project, primary screen (AID 1143).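 Also: Huh7 hepatoma cells carrying a hepatitis C replication reporter with no stimulus; test concentration not given here.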 The following applies: higher = more signal, called active from +8 up or from −8 down. For orientation: A replicon is a self-replicating genome or part of one, used to study replication in cells.

A short description of test [13]: Pseudomonas biofilm growth suppression – PAO1 strain, BacTiter-Glo luminescence, LB-PBS, primary screen (AID 1144). The following applies: P. aeruginosa PAO1 biofilm, 12 h, higher = more signal.
A short description of test [14]: basal CRE-LacZ reporter activity in PC12 – cell-based, unstimulated, primary screen (AID 1145). The following applies: no forskolin, luminescence, 4.5 h, higher = more signal, called active from +8 up or from −8 down.
Test [15] in a line: forskolin-driven CRE-LacZ activity in PC12 – cell-based, CRE-LacZ reporter, forskolin-stimulated, primary screen (AID 1146).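 Also: PC12 cells with 6xCRE LacZ reporter stimulated by forskolin 10 µM; beta-galactosidase reporter signal reflecting CREB driven transcription.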 The following applies: luminescence, 4.5 h, higher = more signal, called active from +8 up or from −8 down.
Test [16] addresses Streptavidin (Streptomyces avidinii) (UniProt P22629). Nature of the test: compounds binding control protein streptavidin – biophysical, small-molecule microarray, 635/667 nm fluorescence, artefact control for SMM compound annotation, primary screen (AID 1147).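 Also: signal reflects streptavidin binding to arrayed compounds as a control protein.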 The following applies: higher = more signal.
The nature of test [17]: probe aInhba binding on compound microarray – biochemical, small-molecule microarray, 635/667 nm fluorescence, primary screen (AID 1148).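 Also: score merges 667nm spot fluorescence with signal-to-noise for antibody binding to printed compounds.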 As to conditions: higher = more signal.
In test [18] the target is Torsin-1A (Homo sapiens) (UniProt O14656). Nature of the test: TOR1A wild-type binding on microarray – cell lysate, small-molecule microarray, lysate, 635/667 nm, primary screen (AID 1149). As to conditions: COS7 hTOR1A-WT lysate, 635 nm fluorescence, higher = more signal.
Sequence of Torsin-1A (Homo sapiens) (O14656 whole entry, looked up): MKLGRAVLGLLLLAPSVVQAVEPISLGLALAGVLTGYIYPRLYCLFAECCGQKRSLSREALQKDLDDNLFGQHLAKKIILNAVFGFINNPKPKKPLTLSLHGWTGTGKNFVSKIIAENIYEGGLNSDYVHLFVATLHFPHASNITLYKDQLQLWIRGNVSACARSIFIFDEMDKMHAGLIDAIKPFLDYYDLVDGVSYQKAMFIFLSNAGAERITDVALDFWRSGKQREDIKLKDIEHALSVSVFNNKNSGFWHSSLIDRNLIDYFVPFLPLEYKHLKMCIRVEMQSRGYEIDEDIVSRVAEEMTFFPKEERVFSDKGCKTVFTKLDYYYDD
For test [19] the target is unchanged. Kind of test: torsin A mutant lysate binding on microarrays – cell lysate, small-molecule microarray, COS7 lysate, 635/667 nm fluorescence, primary screen (AID 1150).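 Also: score pools 667 nm emission and signal to noise measuring lysate protein binding.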 As to conditions: COS7 hTOR1A mutant lysate, 635 nm fluorescence, higher = more signal.
Test [20] relates to Sonic hedgehog protein (Shh). Nature of the test: Sonic hedgehog microarray binding compounds – biochemical, small-molecule microarray, 635/667 nm fluorescence, primary screen (AID 1151).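 Also: Shh protein binding to compounds spotted on small-molecule microarray slides; score combines spot fluorescence intensity with signal-to-noise across triplicate slides.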 As to conditions: 635 nm fluorescence, higher = more signal.

Sequence of Follistatin (Homo sapiens) (P19883 whole entry, looked up): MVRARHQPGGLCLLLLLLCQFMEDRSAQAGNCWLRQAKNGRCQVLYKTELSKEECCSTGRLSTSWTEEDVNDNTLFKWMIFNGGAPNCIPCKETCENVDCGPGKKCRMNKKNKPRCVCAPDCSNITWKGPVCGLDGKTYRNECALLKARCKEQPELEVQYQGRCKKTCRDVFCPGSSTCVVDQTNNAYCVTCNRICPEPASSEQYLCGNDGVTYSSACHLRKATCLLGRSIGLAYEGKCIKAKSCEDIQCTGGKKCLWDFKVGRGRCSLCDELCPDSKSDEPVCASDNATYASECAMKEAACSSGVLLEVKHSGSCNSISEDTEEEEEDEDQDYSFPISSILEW
Sequence of Streptavidin (Streptomyces avidinii) (P22629 whole entry, looked up): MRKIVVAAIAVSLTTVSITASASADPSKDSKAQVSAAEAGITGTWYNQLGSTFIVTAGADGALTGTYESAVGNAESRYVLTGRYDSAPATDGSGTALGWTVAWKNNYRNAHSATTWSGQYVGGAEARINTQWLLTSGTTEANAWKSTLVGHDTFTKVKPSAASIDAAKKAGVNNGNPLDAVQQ

Turning to `[N-]=[N+]=Nc1ccccc1C[C@]1(C(N)=O)N=C(c2ccc(OCCCO)cc2)O[C@H]1c1ccccc1`, the composite z-score in test [1] was 2.45; in test [2], 1.2; in [3] it was -0.155; in [4], 1.01; in test [5], 0.371; in test [6] it was -0.768. The composite z-score in [8] was -0.364; in test [9], 1.23; in test [11], 0.498; in test [16] it was 0.665; in test [17] it was 0.0516; in test [18], 0.644. Also, the composite z-score in [19] is -0.0736; in test [20], -1.98. The z-score in test [7] was 0.518; in [10], -1.53 (inactive); in test [12] it was -2.27 (inactive); in test [13] it was -0.726 (inactive); in test [14] it was 1.31 (inactive); in test [15], -0.723 (inactive).

Regarding `[N-]=[N+]=NCc1ccccc1[C@@H]1OC(c2ccc(OCCCO)cc2)=N[C@]1(CCS(=O)(=O)c1ccccc1)C(=O)NCCN1CCOCC1`, the composite z-score in test [1] came to 1.68; in [2], 1.29; in [3], 0.261; in test [4] it was 1.03; in [5] it was 1.43; in test [6], 0.913. The composite z-score came to 0.684 in [8]; 1.31 in [9]; 0.808 in test [11]; 0.81 in [16]; 0.285 in [17]; 2.1 in test [18]. The values for the composite z-score in test [19] and in [20] were 1.9 and 0.615, respectively. The z-score in [7] was 0.721; in test [10], -2.52 (inactive); in [12], -0.31 (inactive); in test [13] it was -0.174 (inactive); in [14], 1.24 (inactive); in [15] it was -1.16 (inactive).

In the case of `CN1C(=O)C2C=CC(C(O)c3cccs3)N(Nc3ccccc3)C2C1=O` (stereo not given), the composite z-score in [1] was 0.803; in test [2], 1.16; in test [3], 0.251; in [4], 0.024; in [5], 0.492; in test [6], -0.294. The composite z-score in test [8] was determined as 0.249; in test [9], 0.508; in test [11], 0.455; in [16] it was 0.389; in test [17], 0.406; in [18] it was 0.757. For the same compound, the results for the composite z-score in test [19] and in [20] were 0.738 and 0.251, respectively. For the same compound, the z-score in [7] was 0.0177; in test [10], -0.0014 (inactive); in test [12] it was 0.593 (inactive); in [13], -0.0101 (inactive); in test [14], 0.426 (inactive); in test [15], 0.711 (inactive).

`COC(=O)[C@@]1(Cc2ccc(F)cc2)[C@H]2c3cc(C(=O)N4CCCC4)n(Cc4cc(C)n(C)n4)c3C[C@H]2CN1C(=O)c1ccccc1`: the composite z-score in [1] is 1.85; in [2], 1.26; in test [3], 1.03; in test [4] it was 1.01; in test [5] it was 0.392; in [6], -0.47. For the same compound, the composite z-score in test [8] is -0.847; in test [9], 0.628; in test [11], 0.639; in test [16], 1.65; in test [17] it was 0.32; in [18], 0.0304. Further, the composite z-score was 1.04 in [19] and -1.06 in [20]. The z-score was 0.0507 in [7]; 0.609 (inactive) in [10]; -2 (inactive) in test [12]; -0.132 (inactive) in test [13]; 0.583 (inactive) in test [14]; 0.989 (inactive) in test [15].
